Screens as filed in PubChem BioAssay.
A selection: hits, their analogues and other compounds. The true share with any hit is near 5.4%.
A3A deaminase: inhibitors of human APOBEC3A DNA deaminase | P31941 | recombinant A3A, FAM/TAMRA ssDNA deamination fluorescence | inhibition, % at 20 µM | 330,000 tested, 0.41% active | AID 493011;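 active = at least 40% inhibition at 20 µM here, with at most 30% in a related deaminase screen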
Target sequence (P31941 whole entry, looked up): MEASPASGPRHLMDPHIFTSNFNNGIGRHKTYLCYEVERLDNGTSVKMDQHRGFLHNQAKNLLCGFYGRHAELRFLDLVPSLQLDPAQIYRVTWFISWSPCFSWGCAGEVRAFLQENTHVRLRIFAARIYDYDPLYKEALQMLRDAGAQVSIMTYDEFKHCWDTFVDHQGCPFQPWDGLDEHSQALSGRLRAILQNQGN
APOBEC3G inh: blocks human APOBEC3G single-stranded DNA deamination; Q9HC16; recombinant A3G, ssDNA deamination FAM/TAMRA fluorescence; inhibition, % at 20 µM; 330,000 tested, 0.28% active; AID 493012;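 active = inhibition of at least 40% at 20 µM, with no more than 30% in the related APOBEC3A deaminase screen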
Target sequence (Q9HC16 whole entry, looked up): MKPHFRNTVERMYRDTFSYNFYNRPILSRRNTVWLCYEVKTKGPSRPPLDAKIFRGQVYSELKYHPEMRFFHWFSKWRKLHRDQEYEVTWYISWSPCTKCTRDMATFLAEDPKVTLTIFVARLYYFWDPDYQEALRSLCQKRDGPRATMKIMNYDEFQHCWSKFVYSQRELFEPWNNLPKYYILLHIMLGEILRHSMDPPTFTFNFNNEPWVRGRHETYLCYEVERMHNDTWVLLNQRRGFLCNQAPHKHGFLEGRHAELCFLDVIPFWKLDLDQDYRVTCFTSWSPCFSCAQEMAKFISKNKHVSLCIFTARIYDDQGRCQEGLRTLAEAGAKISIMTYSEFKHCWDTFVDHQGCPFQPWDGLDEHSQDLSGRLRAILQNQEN
aDG glyco up: increases alpha dystroglycan glycosylation; 360,000 tested, 0.22% active; activation, % at 10 µM; Pro5-aDG cells, alpha-DG glycosylation AlphaScreen (IIH6); 0% Pro5, 100% B10-LARGE cell signal;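 active = activation of at least 8% versus controls, or a plate z-score of at least 8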;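 also: Pro5 are CHO cells carrying HIG-tagged alpha-DG that lacks glycosylation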
ALR H2O2 inh: inhibitors of human sulfhydryl oxidase ALR; P55789; purified ALR, DTT oxidation, H2O2 HRP-luminol luminescence; inhibition, % (test concentration not listed); 290,000 tested, 3.8% active;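 active = mean replicate inhibition above about 79%, with every replicate also reaching it, limit read from the data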
rCAG RNA binder: binds r(CAG) RNA repeats | inhibition, % at 3 µM | AID 651821 | 370,000 tested, 1.3% active | r(CAG) RNA repeat, TO-PRO-1 dye displacement fluorescence;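 active = inhibition above the plate cutoff, the mean of all test compounds on that plate plus 3 SD, cut at about 35% in these data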;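 also: higher means more dye released from RNA so lower well fluorescence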
PHOSPHO1 inh: blocks human PHOSPHO1 phosphatase activity | Q8TCT1 | recombinant PHOSPHO1, absorbance phosphatase assay | inhibition, % at 13.3 µM | 290,000 tested, 1.1% active | AID 1565; in the data active = inhibition above about 60%
A number is an active result; n = inactive; u = inconclusive; x = not tested or not shown.

SMILES	A3A deaminase	APOBEC3G inh	aDG glyco up	ALR H2O2 inh	rCAG RNA binder	PHOSPHO1 inh
c1csc(-c2nnc(SCc3cccc4ccccc34)o2)c1	x	x	x	x	n	x
Cc1cc(C)nc(SCc2nc3ncccn3c2Br)n1	n	n	n	n	n	n
NS(=O)(=O)c1ccc(NC(=O)C2C3C=CC(C3)C2C(=O)O)cc1 (configuration not stated)	n	n	n	n	n	60
CN1CCN(/N=C/c2nc(-c3ccccc3Cl)n3ccccc23)CC1	n	n	n	98	n	n
CCSc1nc2c(c(=O)[nH]c(=O)n2C)n1C/C=C(/C)Cl	n	n	n	n	n	n
O=c1[nH]nc(CNc2ccc(C(F)(F)F)cc2)c2ccccc12	n	n	n	n	n	n
Cc1ccc(C(=O)CSc2nc(N)cc(=O)[nH]2)cc1	n	n	n	99	n	n
CCc1ccccc1Nc1nc(N)nc(CSCC(=O)c2cc(C)n(C)c2C)n1	n	n	n	98	n	n
CCOC(=O)c1sc(=S)n(CC)c1NC(=O)CC	n	n	n	n	n	n
Cc1cccc(C)c1NC(=S)NC(=O)c1ccc(Br)o1	n	n	n	n	n	n
O=C(NCc1ccco1)c1ccccc1NS(=O)(=O)c1ccc(Cl)s1	n	n	n	95.0	n	n
COc1cc(NS(C)(=O)=O)ccc1Nc1c2ccccc2nc2ccccc12	n	n	n	99	n	x
C=CCN1[C@@H](CC(C)C)COc2cccc(NCCCN3CCOCC3)c2S1(=O)=O	x	x	x	x	n	x
CCOC(=O)C1=C(C)Nc2ccccc2N/C1=N\S(=O)(=O)c1cc(C(=O)O)ccc1Cl	n	n	n	n	n	x
Nc1cc(-c2ccccc2)ccc1O	n	n	n	98.8	n	n
Cc1ccsc1C(=O)OCC(=O)N1CCN(C(=O)c2ccco2)CC1	n	n	n	n	n	63
CCCc1nc(SC2CCCC2)c2c(=O)n(C)c(=O)n(C)c2n1	n	n	n	98	n	n
CCCOc1ccc(C(C)=O)cc1CSCCC#N	n	n	n	n	n	n
CCN(CC)C(=O)c1ccccc1NC(=O)c1cccc(S(=O)(=O)N(CC)CC)c1	n	n	n	n	n	n
COc1ccccc1NS(=O)(=O)c1ccc2[nH]c(=O)[nH]c2c1	n	n	n	n	n	n
c1ccc2c(c1)CCCN2Cc1nnnn1CC1CCCO1 (configuration not stated)	n	n	n	n	n	n
COc1ccc(CN2C(=O)[C@@H]3C(c4ccc(F)cc4)=NO[C@@H]3C2=O)cc1	n	n	n	98.7	n	n
Cc1cc(C)cc(-n2c3ccc(NC(=S)NC4CCCCC4)cc3c(=O)n2C)c1	x	x	n	x	n	x
Brc1ccc(-c2nc3ncccn3c2Nc2ccc3c(c2)OCCO3)o1	n	n	n	98.5	n	n
Oc1ccc(-c2cn3ccccc3n2)cc1O	n	n	n	98.8	n	n
SMILES	A3A deaminase	APOBEC3G inh	aDG glyco up	ALR H2O2 inh	rCAG RNA binder	PHOSPHO1 inh
COc1ccc(NC(=O)COC(=O)CCCc2c[nH]c3ccccc23)cc1	n	n	n	85	n	n
COc1ccc(N2C(=S)NC3CS(=O)(=O)CC32)cc1 (configuration not stated)	n	n	n	n	n	n
Cc1cc(C(=O)CSc2n[nH]c(N)n2)c(C)n1-c1ccc(F)cc1	n	n	n	u	n	n
Cc1cccc(-c2nc(CS(=O)CC(=O)NCCc3ccccc3)c(C)o2)c1 (configuration not stated)	n	n	n	n	n	n
COC(=O)c1ccc(C(=O)Nc2ccc(N)cc2N)cc1	n	n	n	92.1	n	n
CCOC(=O)[C@]12CCCC=C1N(CCCOC)C(=O)[C@@H]2CC(=O)NCc1cccs1	x	x	x	x	n	x
Cc1ccccc1OCC(=O)Nc1ccccc1C(=O)N1CCCCC1	n	n	n	86	n	n
O=C(c1ccc(F)c(F)c1)N1CCC(Oc2cccnc2)CC1	x	x	x	x	n	x
CNc1cccccc1=S	n	n	n	n	n	76
C[C@H](N)c1nnc(SCc2ccc(Cl)cc2Cl)o1	n	n	n	99	n	n
O=C(CCN1C(=O)/C(=C/c2ccccc2Cl)SC1=S)Nc1ccccc1C(=O)O	n	n	n	98	n	n
CC1(C(=O)NCc2ccccc2)CCC(=O)N1CCc1c[nH]c2ccccc12 (configuration not stated)	x	x	n	x	n	x
Cc1ccc(S(=O)(=O)/N=C2\C(=O)c3ccccc3C([O-])=C2n2cc[n+](CCC(C)C)c2)cc1	n	n	n	n	x	n
C[C@H]1[C@H](c2ccccc2)Oc2cccc(NCCc3ccccc3)c2S(=O)(=O)N1Cc1ccc(F)cc1	x	x	x	x	n	x
O=c1[nH]c2ccc(NCc3ccc(F)cc3)cc2[nH]1	n	n	n	99.8	n	n
Cc1cc(Br)cc(C)c1OCCCCN(C)C	n	n	n	93	n	n
CSc1nc(NCc2ccco2)c2sc3nc(C(C)C)c4c(c3c2n1)CC(C)(C)OC4	n	n	n	n	n	n
CC(C)CSc1nc2c(c(=O)[nH]c(=O)n2C)n1CC(O)COc1cccc2ccccc12 (configuration not stated)	x	x	n	x	n	87.8
COc1ccc(NC2=NCCCCC2)cc1	n	n	n	n	n	n
O=C1OC(c2ccccc2)/C(=C(/O)c2ccccc2)C1=O (configuration not stated)	n	n	n	92	n	n
CCCS(=O)(=O)c1c(S(=O)(=O)CCC)c2ccc(C(N)=O)cn2c1C(=O)c1ccc(OC)cc1	n	n	n	n	n	60
Clc1ccc(N/N=C/c2ccncc2)cc1Cl	n	n	n	98	n	n
O=C(N/N=C/c1ccc(O)cc1O)c1ccncc1	n	n	n	n	n	n
CC1(C)CC(=O)C2=C(C1)Nc1ccccc1NC2c1ccc(F)c(F)c1 (configuration not stated)	n	n	n	99	n	n
Oc1cc(-c2ccccc2)c2ccccc2c1	n	n	n	99	n	n
COc1ccc(C(=O)CSc2nnc(COc3ccc(C#N)cc3)n2-c2ccccc2)cc1	n	n	n	x	n	n
COP(=O)(CC(=O)OC(C)(C)C)C(CC(C)C)NC(=O)OCc1ccccc1 (configuration not stated)	x	x	x	x	n	x
CCOC(=O)c1cc2c(=O)n3cccc(C)c3nc2n(Cc2ccco2)c1=NC(=O)c1ccc(C)cc1	x	x	n	x	x	x
CC(C)C[C@H]1COc2cc(Br)ccc2S(=O)(=O)N1Cc1ccc(Cl)cc1	x	x	x	x	n	x
COc1cccc(-n2nnnc2S(C)(=O)=O)c1	n	n	n	99	x	n
